A647 fluor: compound fluoresces in the A647 spectral region. Compound fluorescence, A647 channel (570/671 nm), Tris buffer. max dye-equivalent concentration, M. 59,000 tested, under 10 active;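 also: values scaled relative to a standard on each plate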
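Compound fluorescence was measured in 100 mM Tris buffer, pH 8.0, after 15 min at room temperature, using 570 nm excitation and 671 nm emission filters. Signal was normalized to a per-plate Alexa 647 standard curve and expressed as dye-equivalent concentration at each compound concentration.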
A488 autofl: A488 region autofluorescence | compound autofluorescence, A488 spectral region, dye equivalency; Compound Type: qHTS ECL - MLSMR | actives 0.1% (n = 59,000) | max dye equivalency, M
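Spectroscopic profiling in the A488 region: compounds in pH 8.0 Tris (100 mM), 15 min RT, CCD imaging with 480 nm excitation and 540 nm emission; responses normalized against A488 dye standards.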
TexasRed autofl: compounds fluorescent in Texas Red spectral region. Compound fluorescence, Texas Red channel, 547/618 nm; active compounds read high. actives 0.06% (n = 59,000). max dye-equivalent concentration, M. AID 587; in the data active = max dye-equivalent concentration above about 10 nM; inconclusive = between about 1.1 nM and that limit
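Pin-transferred compounds and Texas Red standards go into 100 mM Tris buffer, pH 8.0. After 15 min at room temperature, plates are imaged with 547/618 nm filters. Each value is a dye-equivalent concentration derived from the per-plate dye curve.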
Rhodamine fluor: rhodamine region autofluorescence; Rhodamine-region fluorescence, 547/598 nm, Tris buffer; active compounds read high; max dye-equivalent concentration, M; actives 0.05% (n = 59,000); AID 594; in the data active = max dye-equivalent concentration above about 11 nM; inconclusive = between about 1.1 nM and that limit
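Compound fluorescence in 100 mM Tris, pH 8.0, read after 15 min at room temperature with 547 nm excitation and 598 nm emission. Output is dye-equivalent concentration from an on-plate rhodamine standard series.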
Fluorescein fluor: compound autofluorescence in fluorescein spectral region; Compound autofluorescence, 480/540 nm, fluorescein-equivalent; active compounds read high; actives 0.91% (n = 59,000); max fluorescein-equivalent concentration, M; in the data active = max fluorescein-equivalent concentration above about 10 nM; inconclusive = between about 1.1 nM and that limit
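Compounds were pin-transferred into 100 mM Tris buffer, pH 8.0, and incubated 15 min at room temperature. Fluorescence was read at 480 nm excitation/540 nm emission. Signals were normalized to an on-plate six-point fluorescein standard curve as dye-equivalent concentration.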
Resorufin autofl: resorufin region autofluorescence. Compound fluorescence, resorufin region 547/598 nm, buffer; active compounds read high. max dye-equivalent concentration, M. actives 0.04% (n = 59,000)
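Intrinsic fluorescence profiled in the resorufin window (ex 547 nm, em 598 nm) after 15 min at room temperature in pH 8.0 Tris buffer (100 mM); responses normalized against a six-point resorufin standard series as dye-equivalent concentration.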
Starred values were filed as active, the others as inactive; i = inactive; ? = inconclusive. Rows were chosen to be rich in hits. Some 0.96% of all compounds tested hit in one or more screens of this group. Unless noted, no rule for the calls is given here.

SMILES | A647 fluor | A488 autofl | TexasRed autofl | Rhodamine fluor | Fluorescein fluor | Resorufin autofl
CCOC(=O)c1ccc(CC(=O)c2oc3cc(O)ccc3c2C)o1 | 4.9e-09 | i | ? | i | 2.3e-08M* | i
NC(=S)NCCC[C@@H](N)C(=O)O | 1.5e-09 | i | i | i | i | i
COc1ccccc1NC(=O)c1cc2ccc(O)cc2o/c1=N\O | 3.4e-08 | i | i | i | 1.5e-08M* | i
Cc1ccc(C2C3CN(C(C)C)CC=C3C(C#N)=C(N)C2(C#N)C#N)cc1 (configuration not stated) | 6.2e-08 | ? | i | i | 1e-07M* | i
CCCCCCc1cc2cc(-c3nnc(-c4ccccc4O)o3)c(=O)oc2cc1O | 4.3e-08 | i | i | i | 2.6e-08M* | i
CC(C)(C)C(=O)[C@H]([C@@H](c1ccccc1)N1CCOCC1)N1CCOCC1 | 4.1e-08 | i | i | i | i | i
CCn1nc(-c2ccccc2)c2nc3ccccc3nc21 | 1e-09 | 1.2e-08M* | i | i | 2.4e-07M* | i
CC1=CC(=O)c2ccccc2C1=O | 3.8e-08 | i | i | i | ? | i
COc1ccccc1CN1CC[C@@]2(CCCN(C(=O)c3ccncc3)C2)C1 | 3.9e-09 | i | i | i | i | i
CN1C[C@@H](O)[C@@H](O)[C@@H](O)[C@@H]1CO | 1e-09 | i | i | i | i | i
CCOc1ccc(C2C=C(c3ccc(C)cc3)Nc3ncnn32)cc1 (configuration not stated) | 5.4e-09 | i | ? | i | 1.5e-08M* | i
CC[C@@H]1[C@H]2CCCCN3[C@@H]2[C@@H](C[C@H]3[C@@H]2C[C@H](C)C(=O)O2)[C@@H]2[C@H]1OC(=O)[C@H]2C | 3.1e-09 | i | i | i | i | i
CCNC(=O)[C@@H]1O[C@@H](n2cnc3c(NCc4ccccc4)ncnc32)[C@@H](O)[C@H]1O | 4.6e-09 | i | i | i | i | i
CCCn1nc(-c2ccccc2)c2nc3ccccc3nc21 | 3.6e-08 | 1.1e-08M* | i | i | 2e-07M* | i
FC(F)(F)c1cc(CO[C@@H]2CCCN[C@H]2c2ccccc2)cc(C(F)(F)F)c1 | 2.9e-09 | i | ? | i | i | i
O=C(O)C1Sc2[nH]c(=O)sc2C2c3cc(Cl)ccc3OC(=O)C12 (configuration not stated) | 1.7e-08 | i | i | i | i | i
N=C1[C@@H](O)[C@]2(I)c3ccccc3N3C(=N)[C@H](O)[C@@H]4c5ccccc5N1[C@@H]4[C@@H]32 | 2.1e-08 | i | ? | ? | ? | ?
COc1ccc(C(=O)N2CCC3(CC2)CN(C(=O)Nc2cccc(C#N)c2)C3)cc1 | 1e-09 | i | i | i | 1.1e-08M* | i
C=CCn1c(O)c(CN2CCOCC2)c(C)c(C#N)c1=O | 5.3e-09 | i | ? | i | 1.3e-08M* | i
COC(=O)C(C#N)c1nc2ccccc2nc1N1CCCC1 (configuration not stated) | 1e-09 | i | i | i | i | i
C=CCn1c(/N=C/c2ccc(N(C)C)cc2)nc2ccccc21 | 1e-09 | i | i | i | 2.1e-08M* | i
CCCCCCOC(=O)C(C#N)c1nc2ccccc2nc1N1CCCCC1 (configuration not stated) | 2.6e-08 | i | i | i | 1e-08M* | i
COc1ccc2c(c1)c1c(C)c3cnccc3c(C)c1n2CCCN | 1e-09 | i | i | i | i | i
O=C1C=CC2=C3c4cc(O)c(O)cc4C[C@@]3(O)COC2=C1O | 3.9e-09 | i | ? | i | ? | i
